From PubChem
This is a sample that favours compounds with a hit; in the whole collection about 21% have one here.
Cycloheximide cs: Cycloheximide Counterscreen for Small Molecule Inhibitors of Shiga Toxin; AID 2314, 2010; 12% of 300,000 active; cell reporter, cycloheximide protein synthesis inhibition counterscreen; max response, %; in the data active means max response mostly above about 13%, no sharp cut-off; inactive means mostly below about 14%; further: read at 38.3 µM for the half of the compounds with a filed dose; 0% is about no effect
Pf growth 48h: Primary qHTS for delayed death inhibitors of the malarial parasite plastid, 48 hour incubation; P. falciparum luciferase growth in erythrocytes, 48 h; Potency, µM (doses to about 28.7 µM), for the others: top-dose activity change, negative = inhibition, most hits filed as inhibitors; 5.9% of 310,000 active; AID 504832, 2011; further: potency means the concentration at half of the fitted maximal effect; on the % scale 0 is the no-effect control and ±100 the full control effect
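Luciferase-expressing parasites in RBCs, 2% Hct / 0.1% parasitemia final; RPMI 1640 + 0.5% Albumax; 37 C, 5% CO2, one generation; luminescence read-out, lower signal = inhibition.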
Sm TGR block: qHTS Assay for the Inhibitors of Schistosoma Mansoni Peroxiredoxins; Potency, µM (highest dose often 114 µM), inactives show at the highest dose activity change, negative = inhibition, actives largely listed as inhibitors; AID 485364, 2010; 3% of 360,000 active; purified TGR, DTNB reduction, TNB absorbance 405 nm; Schistosoma mansoni thioredoxin glutathione reductase (TGR), Q962Y6; further: potency means the concentration at half of the fitted maximal effect; on the % scale 0 is the no-effect control and ±100 the full control effect; nearly all actives have a fitted effect of over 60% in size
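TGR 20 nM + NADPH 100 uM (dispensed conc.), cpd preinc 15 min RT; start with NADPH (500 uM addition) then DTNB (15 mM addition). Kinetic TNB absorbance, 405 nm filter. Four-parameter Hill fit across titration.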
Shiga inhibitor: A qHTS for Small Molecule Inhibitors of Shiga Toxin. Vero cells, Shiga toxin protein synthesis inhibition reporter. inhibition, % at 38.7 µM. 9.2% of 290,000 active; in the data active means inhibition mostly above about 28%, no sharp cut-off; inactive means mostly below about 43%; further: 0% is about no effect
Pf growth 96h: Primary qHTS for delayed death inhibitors of the malarial parasite plastid, 96 hour incubation; Potency, µM (series often up to 28.7 µM), for the others: top-dose activity change, negative = inhibition, most hits filed as inhibitors; 6.9% of 320,000 active; P. falciparum luciferase reporter growth, 96 h; AID 504834, 2011; further: potency means the concentration at half of the fitted maximal effect; on the % scale 0 is the no-effect control and ±100 the full control effect
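Plates of compound plus infected erythrocytes (2% hematocrit, 0.05% parasitemia final) incubate 96 hours, 37 C, 5% CO2. Detection reagent added; reduced luminescence from the parasites' luciferase reporter flags inhibition.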
NS1 function inh: qHTS Assay for Inhibitors of Influenza NS1 Protein Function; Potency, µM (highest dose often 46.1 µM), for the others: top-dose activity, positive = more growth; 0.4% of 270,000 active; calls by dose curve; further: potency means the concentration at half of the fitted maximal effect; actives are rising curves; nearly all actives have a fitted effect of over 50% in size
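Read-out: OD600 growth recovery of NS1-expressing budding yeast. Cells grown overnight at 30C in -URA glucose medium, washed, resuspended and diluted 1:100 in 2% galactose assay medium, pH 6.0. Same strain lacking NS1 served as positive control.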
Active calls of the source: *. Unless noted, the call rests on the fitted dose curve; in most records, active means well fitted curve in the direction sought with a large enough effect; inconclusive means small, poorly fitted or top-dose-only effect, or another doubt; inactive means no such curve, though single readings can be large; an effect the other way counts as inactive or inconclusive.

Screening O=C(N/N=C\c1cccc(OC(=O)c2ccco2)c1)c1ccc2c(c1)OCO2 returned Cycloheximide cs 32*, Pf growth 48h 140%, Sm TGR block -17%, Shiga inhibitor 50*, Pf growth 96h 95% and NS1 function inh -2%.
Screening CSCC[C@@H](C(=O)NCc1cccs1)N1Cc2ccccc2C1=O returned Cycloheximide cs -5, Sm TGR block -9%, Shiga inhibitor -22, Pf growth 96h 8.3µM* and NS1 function inh -2%.
For CC(=O)Nc1sc(C)c(C)c1C(=O)OCC(=O)N(Cc1ccccc1)C(C)C the results were Pf growth 48h 10%, Sm TGR block -6% and Pf growth 96h -21%.
`CC1CCN(S(=O)(=O)c2ccc3c(c2)oc(=O)n3C)CC1` gave Cycloheximide cs 2, Pf growth 48h -8%, Sm TGR block -4%, Shiga inhibitor -8, Pf growth 96h 0.47µM* and NS1 function inh 2%.
`Cc1ccc(NC(=O)CCOc2ccccc2C)cc1C` gave Cycloheximide cs 26*, Pf growth 48h 28%, Sm TGR block 12%, Shiga inhibitor 40, Pf growth 96h 4% and NS1 function inh -39%.
C[C@@H]1CC[C@H](O)/C=C/C(=O)O[C@H](C)CC[C@H](O)/C=C/C(=O)O1 was read as Cycloheximide cs -2, Pf growth 48h inconclusive, Sm TGR block -34%, Shiga inhibitor -3, Pf growth 96h 10µM* and NS1 function inh 6%.
O=C1C2Sc3[nH]c(=O)sc3C(c3cc([N+](=O)[O-])ccc3O)C2C(=O)N1c1ccccc1 (configuration not stated) was read as Cycloheximide cs -1, Pf growth 48h 22%, Sm TGR block -8%, Shiga inhibitor 14, Pf growth 96h 25% and NS1 function inh 2%.
Screening COc1cc(C2CC(c3ccccc3)=NN2c2ccccc2)ccc1OCC(=O)O (configuration not stated) returned Cycloheximide cs -5, Pf growth 48h 2%, Sm TGR block -15%, Shiga inhibitor -1, Pf growth 96h inconclusive and NS1 function inh 11%.
For CSc1ncccc1C(=O)NCC(c1cccs1)N1CCOCC1 (configuration not stated) the results were Pf growth 48h inconclusive, Sm TGR block 4% and Pf growth 96h 13%.
Screening COc1ccc(NC(=O)CCCSc2nc(-c3ccco3)cc(C(F)(F)F)n2)cc1 returned Sm TGR block 5%.
O=C1OC(c2ccc(Cl)cc2)/C(=C(/O)c2ccccc2)C1=O (configuration not stated) was read as Cycloheximide cs 37*, Pf growth 48h 29%, Sm TGR block -16%, Shiga inhibitor 65*, Pf growth 96h 102% and NS1 function inh 15%.
For CCOC(=O)N1CCN(CC(=O)Nc2sc(CC)cc2C(=O)c2ccc(OC)cc2)CC1 the results were Cycloheximide cs -2, Pf growth 48h inconclusive, Sm TGR block -8%, Shiga inhibitor -11, Pf growth 96h 10µM* and NS1 function inh 16%.
Screening Cc1noc(C)c1COC(=O)c1cccnc1Cl returned Cycloheximide cs -1, Pf growth 48h 18%, Sm TGR block 7%, Shiga inhibitor -17 and Pf growth 96h 17%.
O=C(Nc1cccnc1)c1cnc2ccccc2n1 was read as Cycloheximide cs 13*, Pf growth 48h 64%, Sm TGR block -10%, Shiga inhibitor 70*, Pf growth 96h inconclusive and NS1 function inh -15%.
